# MCF10A rereplic: A quantitative high throughput screen for small molecules that induce DNA re-replication in MCF 10a normal breast cells | MCF 10A DNA re-replication, Hoechst nuclear intensity, 48 h | hit rate 2.9% among 350,000 | Potency, µM (series often up to 46.1 µM), most hits filed as activators; further: nearly all actives have a fitted effect of over 50% in size
# HT1080NT lethal: qHTS for induction of synthetic lethality in tumor cells producing 2HG: qHTS for the HT-1080-NT fibrosarcoma cell line | HT-1080-NT fibrosarcoma viability, CellTiter-Glo ATP luminescence, 48 h | Potency, µM (series often up to 46.1 µM), usual class: cytotoxic | hit rate 1.6% among 360,000 | AID 686970, 2013;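 further: NT is the 2HG producing partner of a matched IDH1 knockdown line; nearly all actives have a fitted effect of over 55% in size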
#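 750 cells/well, RPMI + 5% FBS; 2 h settle, compound pin-transfer, 48 h at 37 degrees C. CellTiter-Glo 10 min RT, luminescence. Normalized to DMSO and media-only wells.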
# HT1080 IDH1KD tx: qHTS for induction of synthetic lethality in tumor cells producing 2HG: qHTS for the HT-1080-IDH1KD cell line | AID 686971, 2013 | Potency, µM (top dose mostly 46.1 µM), actives largely listed as cytotoxic | hit rate 2% among 360,000 | HT-1080 IDH1 knockdown viability, ATP luminescence, 48 h
#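 HT-1080-IDH1KD cells (IDH1 knocked down), 750/well in RPMI with 5% FBS, treated with compound 48 h at 37 degrees C. Viability by CellTiter-Glo luminescence, normalised to DMSO and no-cell wells; concentration-response curves classed.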
# KB-V1 cytotox: qHTS assay for MDR1-selective chemotherapeutics: Primary screen using the drug-selected MDR subline cells KB-V1 | KB-V1 MDR cells viability, CellTiter-Glo, 72 h | Potency, µM (top dose mostly 46.1 µM), most hits filed as cytotoxic | hit rate 3.4% among 400,000 | AID 1347076, 2019; further: nearly all actives have a fitted effect of over 60% in size
#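 In this primary screen, KB-V1 cells overexpressing P-gp are incubated with library compounds (lowest to highest concentration) for 72 h at 37 degrees C before a luminescent ATP viability read.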
# SW480 rerep: A quantitative high throughput screen for small molecules that induce DNA re-replication in SW480 colon adenocarcinoma cells; SW480 DNA re-replication, Hoechst DNA content imaging, 48 h; Potency, µM (highest dose often 46.1 µM), actives largely listed as activators; hit rate 1.8% among 340,000; AID 624297, 2012; further: nearly all actives have a fitted effect of over 55% in size
#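 Quantitative HTS format with DMSO vehicle controls; 48 hr drug incubation at 37 C, then 40 min Hoechst staining and scanning imager measurement at 405 nm excitation.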
# KB-3-1 tox: qHTS assay for MDR1-selective chemotherapeutics: Primary screen using the parental adenocarcinoma cell KB-3-1. KB-3-1 viability, CellTiter-Glo ATP luminescence, 72 h. Potency, µM (highest dose often 46.1 µM), most hits filed as cytotoxic. hit rate 1.4% among 400,000; further: nearly all actives have a fitted effect of over 60% in size
#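 Cytotoxicity in the drug-sensitive parental line KB-3-1 was scored as loss of CellTiter-Glo luminescence following 72 h incubation with compound. Values come from curve fitting of normalized concentration-response data.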
# A number is an active result; – = inactive; ? = inconclusive; · = not tested or not shown; ! = repeats disagree; [ ] = another dose, or the depositor's remark. This is a sample that favours compounds with a hit; in the whole collection about 7.9% have one here. The call rests on the fitted dose curve; in most records, active means well fitted curve in the direction sought with a large enough effect; inconclusive means small, poorly fitted or top-dose-only effect, or another doubt; inactive means no such curve, though single readings can be large; an effect the other way counts as inactive or inconclusive.
SMILES,MCF10A rereplic,HT1080NT lethal,HT1080 IDH1KD tx,KB-V1 cytotox,SW480 rerep,KB-3-1 tox
O=C(c1ccccn1)N1CCN(c2ccc(C(F)(F)F)cn2)CC1,–,–,–,16µM,–,–
Nc1ncnc2oc(-c3ccco3)c(-c3ccco3)c12,–,?,?,20.6µM,–,–
CCOC(=O)c1sc2nc(CC(C)C)c3c(c2c1N)CCC3,?,–,–,–,–,–
CCOCCCNCc1ccc(OC)cc1,–,–,–,–,–,–
Clc1ccc(-c2nnc3sc(-c4ccc(Br)o4)nn23)c(Cl)c1,9.2µM,–,–,?,–,–
Cc1cccc(N2CCN(C(=O)CCCSc3nc4ccccc4[nH]3)CC2)c1C,–,?,?,5.8µM,–,–
CCN(CC)CCNC(=O)c1ccc(-c2nc(CN3CCc4ccccc43)c(C)o2)cc1,·,·,·,?,·,–
Cc1ccc2[nH]c(C(F)(F)F)cc(=O)c2c1,–,–,?,?,?,–
O=C(Nc1ccc(Cl)cc1)c1ccc(S(=O)(=O)N2CCOCC2)cc1,–,–,–,–,–,–
CCc1ccc(-c2csc(NC(=O)C3CC(=O)N(c4ccc5c(c4)OCCO5)C3)n2)cc1 (stereo not given),18µM,?,?,–,?,?
CCOC(=O)n1c(=O)n(Cc2ccccc2)c2ccccc21,–,–,–,?,–,–
O=C(CSc1nnc(-c2cccc(F)c2)o1)Nc1nncs1,–,–,–,–,–,–
Cc1ccccc1N=C/C=C1\N(C)c2ccccc2C1(C)C,?,–,–,23µM,?,–
CN(c1ccccc1)S(=O)(=O)c1ccc(Cl)nc1,–,–,–,–,–,–
N#Cc1ccsc1NC(=O)CN(Cc1ccccc1)Cc1ccccc1,?,–,–,10µM,–,?
O=C(Nc1cc2c(cc1Cl)OCCCO2)c1ccc(F)cc1,–,–,–,16.4µM,–,–
CC(=O)Nc1ccc(N=Cc2c(O)c(C(=O)Nc3ccccc3)cc3ccccc23)cc1,3.66µM,–,?,?,–,–
O=C(Nc1ccccc1)OC1CCS(=O)(=O)C1 (stereo not given),–,–,–,–,–,–
O=C(NCCCO)c1c(O)c2cccc3c2n(c1=O)CCC3,?,–,–,12µM,–,5.8µM
Cc1ccc2[nH]c(=O)c(CN(CCc3ccccc3)Cc3nnnn3CC3CCCO3)cc2c1 (stereo not given),–,–,–,15µM,–,–
N#C/C(=C\c1ccc([N+](=O)[O-])cc1)C(=O)NCCCn1ccnc1,?,–,–,–,–,?
O=C(Nc1nccs1)c1cc(-c2ccncc2)nc2ccccc12,–,–,–,?,–,–
CCOc1cccc(CNCCCSc2ncccn2)c1,–,–,–,–,–,–
Cc1ccc(C(=O)NCCNc2nc3cc(C)c(C)cc3cc2C)cc1,8.2µM,–,–,?,8.2µM,?
CCOC(=O)C1CCN(C(=O)c2cccc(N3C(=O)NC4CC3(C)Oc3ccc(C)cc34)c2)CC1 (stereo not given),–,–,–,–,–,–
SMILES,MCF10A rereplic,HT1080NT lethal,HT1080 IDH1KD tx,KB-V1 cytotox,SW480 rerep,KB-3-1 tox
COc1ccc(S(=O)(=O)NCc2cccnc2)c(Cl)c1Cl,·,–,–,–,·,–
O=C1NN=C2CCCCCCC12 (stereo not given),·,–,?,–,·,–
Cc1cccc(-n2c(Cc3ccccc3)nnc2SCc2ccc([N+](=O)[O-])cc2)c1,?,–,–,7.3µM,–,?
Cc1ccccc1NC(=S)Nn1cnnc1,–,–,–,–,–,–
O=C(Cn1nnc2ccccc21)OCc1ccccc1,0.651µM,–,–,–,–,–
COc1ccc(CNC(=O)CN(C(=O)CCC(=O)Nc2ccccn2)c2cccc(C)c2)cc1,–,–,–,–,–,–
CCNc1oc(/C=C/c2ccc(OCC)cc2)nc1C#N,2.6µM,–,?,–,3.3µM,?
O=C(NCCC(=O)N1CCN(S(=O)(=O)c2ccc(F)cc2)CC1)Nc1ccccc1,–,–,–,–,–,–
C[C@H](CO)N1C[C@H](C)[C@@H](CN(C)S(=O)(=O)c2ccc(Cl)cc2)Oc2ccc(NS(=O)(=O)c3ccccc3)cc2CC1=O,–,–,?,?,–,–
Cc1ccc(S[C@@H](CCN2CC[C@H](C)CCC2=O)c2ccccc2)cc1,?,–,–,11.6µM!,–,?
CCN(CC)CCn1c(NCc2nc3ccccc3n2Cc2ccccc2)nc2ccccc21,23.1µM,?,11.2µM,–,?,–
CCCCNC(=O)c1cnn2c(C)c(Cc3c(F)cccc3Cl)c(C)nc12,·,·,·,–,·,–
CC(=O)Nc1ccc(C(=O)NNS(=O)(=O)c2ccc(C)cc2)cc1,–,–,–,–,4.1µM,–
N#C/C(=C/c1ccc(N2CCCCCC2)o1)c1ccc(F)cc1,3.3µM,?,9.2µM,?,12µM,?
CC1CCCC(NC(=O)NC(=O)CCl)C1C (stereo not given),?,–,–,–,?,–
COc1cc(NC(=O)Nc2nc(C(N)C3CCCCC3)cs2)cc(OC)c1OC (stereo not given),·,–,21µM,–,·,?
CC(C)OC(=O)c1c(-c2ccc(C(C)C)cc2)csc1NC(=O)C1CCCO1 (stereo not given),18µM,–,–,?,–,?
CCOc1ccccc1NC(=O)NCCN1CCCCC1,–,–,–,–,–,–
Cc1ccc(NC(=O)Cn2cccc2)cc1C,–,–,–,–,–,–
O=S(=O)(Nc1cccc(-c2ccc(N3CCCCCC3)nn2)c1)c1ccc(F)cc1,15µM,?,–,–,?,?

# Source: PubChem (National Center for Advancing Translational Sciences (NCATS))
